# Test results as given in PubChem BioAssay (NCATS).
# Results filed as inconclusive are left out. Entries that show only a call come without a potency. Active and inactive are the calls of the source. Unless noted, the call rests on the fitted dose curve. Where a SMILES comes first, the peptide text is derived from it. Bridges are numbered along the chain shown (N, C = ends). [ ]: non-standard residue; d: D form. The star is where a group is joined. Dab(CH2SO3H) = N[C@@H](CCNCS(=O)(=O)O)C(=O)O; X1 = CC[C@@H](C)CCCCC(=O)*; Dab = NCC[C@H](N)C(=O)O
# Experiment: not given
# Settings: Ebola virus entry cell assay, ratio channel
Compound,outcome,AC50
Cc1onc(-c2ccccc2)c1C(=O)N[C@@H]1C(=O)N2[C@@H](C(=O)O)C(C)(C)S[C@@H]12,inactive,
NS(=O)(=O)c1cc(Cl)c(Cl)c(S(N)(=O)=O)c1,inactive,
C[C@]12CC[C@@H]3c4ccc(OC(=O)N(CCCl)CCCl)cc4CC[C@H]3[C@@H]1CC[C@@H]2OP(=O)(O)O,inactive,
Cc1nnc2n1-c1ccc(Cl)cc1C(c1ccccc1Cl)=NC2,inactive,
CSCC[C@H](NC(=O)[C@H](Cc1ccc(OS(=O)(=O)O)cc1)NC(=O)[C@@H](N)CC(=O)O)C(=O)NCC(=O)N[C@@H](Cc1c[nH]c2ccccc12)C(=O)N[C@@H](CCSC)C(=O)N[C@@H](CC(=O)O)C(=O)N[C@@H](Cc1ccccc1)C(N)=O,inactive,
O=C(O[C@H]1CN2CCC1CC2)N1CCc2ccccc2[C@@H]1c1ccccc1,,7.94 µM (active)
CC[C@@H](C)CCCCC(=O)N[C@@H](CCNCS(=O)(=O)O)C(=O)N[C@H](C(=O)N[C@@H](CCNCS(=O)(=O)O)C(=O)N[C@H]1CCNC(=O)[C@H]([C@@H](C)O)NC(=O)[C@H](CCNCS(=O)(=O)O)NC(=O)[C@H](CCNCS(=O)(=O)O)NC(=O)[C@H](CC(C)C)NC(=O)[C@@H](CC(C)C)NC(=O)[C@H](CCNCS(=O)(=O)O)NC1=O)[C@@H](C)O (X1-[Dab(CH2SO3H)]T[Dab(CH2SO3H)][Dab][Dab(CH2SO3H)][dL]L[Dab(CH2SO3H)][Dab(CH2SO3H)]T; lactam 4-C),inactive,
CCOC(=O)C1=C(COCCN)NC(C)=C(C(=O)OC)C1c1ccccc1Cl (centres undefined),inactive,
CC(C)NCC(O)c1ccc(NS(C)(=O)=O)cc1 (centres undefined),inactive,
CNCCC=C1c2ccccc2CCc2ccccc21,,7.94 µM (active)
O=C1Nc2ccc(Cl)cc2C(c2ccccc2)=NC1O (centres undefined),inactive,
CCCCC[C@H](O)/C=C/[C@@H]1[C@H]2C/C(=C/CCCC(=O)O)O[C@H]2C[C@H]1O,inactive,
N#Cc1ccc2c(c1)N(CCCN1CCC(O)CC1)c1ccccc1S2,,22.4 µM (active)
Nc1nc(=O)n([C@@H]2CS[C@H](CO)O2)cc1F,inactive,
O=C(O)c1cc(N=Nc2ccc(O)c(C(=O)O)c2)ccc1O,inactive,
CC(=O)N=c1sc(S(N)(=O)=O)nn1C,inactive,
COC(=O)C(c1ccccc1)C1CCCCN1 (centres undefined),inactive,
CN1C(=O)C(O)N=C(c2ccccc2)c2cc(Cl)ccc21 (centres undefined),inactive,
Nc1nc(Cl)nc2c1ncn2[C@H]1C[C@H](O)[C@@H](CO)O1,inactive,
Nc1ccn(C[C@@H](CO)OCP(=O)(O)O)c(=O)n1,inactive,
CC(=O)NC[C@H]1CN(c2ccc(N3CCOCC3)c(F)c2)C(=O)O1,inactive,
N#Cc1ccc(C(c2ccc(C#N)cc2)n2cncn2)cc1,inactive,
CC[C@H]1OC(=O)[C@H](C)C(=O)[C@H](C)[C@@H](O[C@@H]2O[C@H](C)C[C@H](N(C)C)[C@H]2O)[C@](C)(OC)C[C@@H](C)C(=O)[C@H](C)[C@H]2N(CCCCn3cnc(-c4cccnc4)c3)C(=O)O[C@]12C,inactive,
CCCC(C)(COC(N)=O)COC(N)=O,inactive,

# Experiment: Immunotoxin (SS1P) sensitization/mitigation study. Vehicle arm (DMEM) (AID 1159513; call rule not given here; further: potency means the concentration at half of the fitted maximal effect)
# Settings: cell viability with vehicle (DMEM); series mostly up to 46.1 µM
row,Compound,Potency
1,CNC(=O)c1ccccc1Sc1ccc2c(/C=C/c3ccccn3)n[nH]c2c1,1.05 µM (active)
2,Nc1nc(Cl)nc2c1ncn2[C@H]1C[C@H](O)[C@@H](CO)O1,48.1 µM (active)
3,Cc1ccc(Nc2nccc(N(C)c3ccc4c(C)n(C)nc4c3)n2)cc1S(N)(=O)=O,20.9 µM (active)
4,N#Cc1ccc(C(c2ccc(C#N)cc2)n2cncn2)cc1,inactive

# Experiment: qHTS assay to identify small molecule inhibitors of chordoma cells - UCH-1 (AID 1259355; active means well fitted curve in the direction sought with a large enough effect; an effect the other way counts as inactive or inconclusive; further: nearly all actives have a fitted effect of over 55% in size)
# Settings: UCH-1 chordoma viability, CellTiter-Glo, 48 h, combination; series mostly up to 46.1 µM
# Outline: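 A 48hr growth-inhibition format: each drug tested at 15 concentrations together with added auranofin, camptothecin, doxorubicin, rubitecan and topotecan, with cell viability quantified as CellTiter-Glo luminescence.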
row,Compound,outcome
1,C[C@](O)(CS(=O)(=O)c1ccc(F)cc1)C(=O)Nc1ccc(C#N)c(C(F)(F)F)c1,inactive
2,COc1ccc2c(c1)C13CCCC[C@@H]1C(C2)N(C)CC3 (some centres undefined),inactive
3,Cc1nnc2n1-c1ccc(Cl)cc1C(c1ccccc1Cl)=NC2,inactive
4,O=C1Nc2ccc(Cl)cc2C(c2ccccc2)=NC1O (centres undefined),inactive
5,COC(=O)C(c1ccccc1)C1CCCCN1 (centres undefined),inactive
6,CN1C(=O)C(O)N=C(c2ccccc2)c2cc(Cl)ccc21 (centres undefined),inactive
7,CCCC(C)(COC(N)=O)COC(N)=O,inactive

# Experiment: qHTS assay to identify small molecule inhibitors of chordoma cells - UCH-2 (AID 1259356; active means well fitted curve in the direction sought with a large enough effect; an effect the other way counts as inactive or inconclusive)
# Settings: UCH-2 chordoma viability, CellTiter-Glo ATP luminescence, 48 h; series mostly up to 46.1 µM
row,Compound,outcome
1,C[C@](O)(CS(=O)(=O)c1ccc(F)cc1)C(=O)Nc1ccc(C#N)c(C(F)(F)F)c1,inactive
2,COc1ccc2c(c1)C13CCCC[C@@H]1C(C2)N(C)CC3 (some centres undefined),inactive
3,Cc1nnc2n1-c1ccc(Cl)cc1C(c1ccccc1)=NC2,inactive
4,CN1C[C@H](C(=O)N[C@]2(C)O[C@@]3(O)[C@@H]4CCCN4C(=O)[C@H](Cc4ccccc4)N3C2=O)C=C2c3cccc4[nH]cc(c34)C[C@H]21,inactive
5,Cc1nnc2n1-c1ccc(Cl)cc1C(c1ccccc1Cl)=NC2,inactive
6,O=C1Nc2ccc(Cl)cc2C(c2ccccc2)=NC1O (centres undefined),inactive
7,COC(=O)C(c1ccccc1)C1CCCCN1 (centres undefined),inactive
8,CN1C(=O)C(O)N=C(c2ccccc2)c2cc(Cl)ccc21 (centres undefined),inactive
9,CCCC(C)(COC(N)=O)COC(N)=O,inactive
